Measurements published in PubChem BioAssay AID797 (University of Pittsburgh Molecular Library Screening Center, 2007).
Screen size: about 200,000 compounds; about 110 (0.055%) were called active. Rule as the data show it: active = inhibition above about 50%; inactive = the rest. The list comes from a sample in which actives are over-represented; it also holds similar structures and randomly drawn compounds.

target: Serine/threonine-protein kinase D1 (Homo sapiens) (UniProt Q15139); assay: inhibitors of human PKD1 kinase, biochemical, fluorescence polarization (AID 797); settings: PKD1 kinase fluorescence polarization assay; stronger effect = higher value; concentration not given here
Sequence (Q15139 whole entry, looked up): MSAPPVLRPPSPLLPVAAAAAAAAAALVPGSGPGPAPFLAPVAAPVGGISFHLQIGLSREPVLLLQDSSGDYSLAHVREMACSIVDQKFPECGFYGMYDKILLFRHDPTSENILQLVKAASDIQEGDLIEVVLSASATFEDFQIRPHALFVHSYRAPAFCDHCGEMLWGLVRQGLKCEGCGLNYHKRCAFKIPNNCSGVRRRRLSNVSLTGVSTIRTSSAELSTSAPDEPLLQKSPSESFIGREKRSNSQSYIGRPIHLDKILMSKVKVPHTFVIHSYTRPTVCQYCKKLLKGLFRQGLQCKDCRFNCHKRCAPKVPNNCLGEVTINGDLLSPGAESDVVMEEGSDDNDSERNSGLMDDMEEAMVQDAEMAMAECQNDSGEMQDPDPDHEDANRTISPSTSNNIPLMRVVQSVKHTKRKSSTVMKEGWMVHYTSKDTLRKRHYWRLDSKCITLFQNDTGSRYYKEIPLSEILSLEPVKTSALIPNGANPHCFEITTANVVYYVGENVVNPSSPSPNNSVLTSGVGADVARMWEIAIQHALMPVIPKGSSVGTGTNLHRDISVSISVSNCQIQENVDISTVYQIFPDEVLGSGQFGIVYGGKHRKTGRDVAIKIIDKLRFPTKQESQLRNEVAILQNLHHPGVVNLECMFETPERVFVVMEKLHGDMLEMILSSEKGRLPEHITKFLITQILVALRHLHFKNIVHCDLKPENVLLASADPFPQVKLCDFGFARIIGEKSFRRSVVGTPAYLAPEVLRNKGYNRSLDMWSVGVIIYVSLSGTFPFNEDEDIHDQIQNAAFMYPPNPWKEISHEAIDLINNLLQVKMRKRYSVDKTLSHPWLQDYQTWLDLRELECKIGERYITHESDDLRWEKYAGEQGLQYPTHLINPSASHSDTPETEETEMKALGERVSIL

SMILES | inhibition
CCN1/C(=C\c2ccc3ccccc3[n+]2CC)Sc2cc(C)ccc21 | -5.46% (inactive)
O=C(O)Cc1ccc(NCc2ccccc2Cl)cc1 | 0.93% (inactive)
Cc1cccc(NS(=O)(=O)c2ccc(C)c(C(N)=O)c2)c1 | -2.59% (inactive)
CC(C)(C)c1nnc(N/N=C/c2ccc(O)cc2)n(N)c1=O | -3.71% (inactive)
O=C(O)c1cccc(N2C(=O)Nc3ccccc3N2O)c1 | 7.76% (inactive)
C/C(=N\OCC(=O)Nc1ccc(Br)cc1)c1cccs1 | -6.23% (inactive)
S=c1[nH]cc(-c2ccc(Cl)cc2)n1-c1ccccc1 | -3.56% (inactive)
COc1ccc(Nc2cc(C)nc(-n3nc(C)cc3C)n2)cc1 | 56.8% (active)
CC(C)CC(CO)N1CCN(C(=O)c2ccc(Cl)cc2Cl)CCC1=O (stereo not drawn) | -14% (inactive)
CCOC(=O)C(CC)/C(C)=N\NC(=O)c1cccc(C)c1 (stereo not drawn) | -4.87% (inactive)
Cc1onc(C(=O)NN)c1C(=O)N1CCN(C(c2ccccc2)c2ccccc2)CC1 | 6.23% (inactive)
O=C(O)CC(SCC(=O)Nc1ccc(Br)cc1)C(=O)O (stereo not drawn) | -6.53% (inactive)
O=[N+]([O-])c1ccccc1SNc1ccccn1 | -1.62% (inactive)
CC(=O)c1ccc(Oc2cc(C)nc(-n3nc(C)cc3C)n2)cc1 | -3.62% (inactive)
CCC(=O)Nc1ccc(C(=O)N2CCN(C(=O)c3ccco3)CC2)cc1 | 2.96% (inactive)
COc1ccc(NC(=O)c2sc(N3CCOCC3)nc2-c2ccccc2)c(OC)c1 | -1.24% (inactive)
O=C(CSc1ncnc2c1nnn2Cc1ccc(F)cc1)NC1CCCC1 | -10.6% (inactive)
CN(CCc1cn[nH]c1)C(=O)CC1C(=O)NCCN1Cc1cccc(Oc2ccccc2)c1 (stereo not drawn) | -3.31% (inactive)
CCOc1ccc(-c2c(C)n([O-])c3c([n+]2=O)CCCC3)cc1 | -3.86% (inactive)
CCOc1cc2[nH]c(=S)n(Cc3ccc(C(=O)NCCOC)cc3)c(=O)c2cc1OCC | -4.22% (inactive)

SMILES | inhibition
O=C(CN1C(=O)NC2(CCCCCC2)C1=O)NC1CC1 | -5.29% (inactive)
O=C(CSc1ccc(-c2cccs2)nn1)Nc1ccccc1F | 2.17% (inactive)
Cc1ccc(-c2nnc(SCC(=O)N/N=C/c3cccs3)n2-c2ccc(C)cc2)cc1 | -3.67% (inactive)
C=CCn1cc(-c2cccc(C(F)(F)F)c2)cc(C#N)c1=O | 7.22% (inactive)
CN(C)CCCNC(=O)/C=C/c1ccc(OCc2c(F)cccc2Cl)cc1 | -5.92% (inactive)
Cc1cccc(C(=O)OC(C)CN2CCN(C)CC2)c1 (stereo not drawn) | 1.4% (inactive)
CCc1ccc(-c2cc(C(=O)NN3CCN(C)CC3)c3ccccc3n2)cc1 | 6.48% (inactive)
Cc1ccc(NC(=O)C(=O)NCC2CCN(C(=O)c3cccc([N+](=O)[O-])c3)CC2)cc1 | 4.77% (inactive)
C/C(CC(=O)Nc1cccc(C(F)(F)F)c1)=N\NC(=O)C(=O)NCC(C)C | 3.3% (inactive)
COc1cccc(NC(=O)C(Sc2nnnn2C)c2ccccc2)c1 (stereo not drawn) | 9.09% (inactive)
Cn1nccc1CNC(=O)c1ccnn1C | -0.52% (inactive)
Cn1cc(/C=C/c2nc3ccccc3c(=O)n2-c2cccc([N+](=O)[O-])c2)c2ccccc21 | -2.78% (inactive)
CCO[C@H]1OC(C(=O)O)=C[C@@H](C2CCCCC2)[C@@H]1CCCO | 1.68% (inactive)
OCCCC1CCCCN1Cc1nc(Cc2ccccc2Cl)no1 (stereo not drawn) | 0.81% (inactive)
COc1ccccc1/C=N\Nc1cc(C)nc(-n2nc(C)cc2C)n1 | 2.16% (inactive)
Cc1ccc(NC(=O)Nc2nnc(-c3ccncc3)s2)cc1 | 2.87% (inactive)
COC(=O)NNC(=O)C1CCC(C)CC1 (stereo not drawn) | -3.54% (inactive)
CN(CC(=O)Nc1ccccc1F)CC(=O)Nc1ccccc1Br | -7.89% (inactive)
CCOc1ccc(-n2c(SCC(=O)NC3CCS(=O)(=O)C3)nnc2-c2cccnc2)cc1 (stereo not drawn) | 0.66% (inactive)
CCCCCC(=O)NC(=S)NNC(=O)c1ccc([N+](=O)[O-])cc1 | -0.76% (inactive)

SMILES | inhibition
CC1=NN(C(=O)CCCc2ccccc2)C(O)(C(F)(F)F)C1 (stereo not drawn) | -2.79% (inactive)
O=C(Cc1ccc([N+](=O)[O-])cc1)N/N=C/c1ccco1 | -4.83% (inactive)
CCc1nnc(NC(=O)CSc2nc(SC)ns2)s1 | 1.32% (inactive)
O=C(COc1nc2ccccc2nc1N1CCOCC1)NCC(F)(F)F | -0.08% (inactive)
Cc1ccc2nsnc2c1NC(=O)c1ccccc1[N+](=O)[O-] | -3.06% (inactive)
Cc1nnsc1C(=O)Nc1cccc(Cl)c1C | -5.78% (inactive)
CC(C)(C)NC(=O)NC(=O)CN1CCC(Cc2ccccc2)CC1 | -4.14% (inactive)
O=C(N1CCCC1)C12CC3CC(C1)CC(C(=O)N1CCCC1)(C3)C2 | -14.2% (inactive)
Cc1ccc(C(=O)Cc2nnc(C)s2)cc1 | 1.06% (inactive)
CCCCn1nc(C(=O)OCC(=O)Nc2sccc2C(N)=O)c2ccccc2c1=O | 4.31% (inactive)
COc1cccc2cc(/C(C)=N/NC(=O)c3ccco3)oc12 | 5.6% (inactive)
CN1CCN(C(=O)C2=C[C@H](c3ccc4c(c3)OCO4)C[C@H](OCc3ccc(CO)cc3)O2)CC1 | -5.9% (inactive)
O=C(NC1CCCCC1)C1CC(=O)N(CCc2ccccc2)C1 (stereo not drawn) | -8.12% (inactive)
COC(=O)C1(O)CC(C(C)C)=NN1C(=O)c1ccc(Cl)cc1 (stereo not drawn) | -10.1% (inactive)
CCN(CC(=O)Nc1ccccc1OC)C(=O)Cn1cnc2ccccc2c1=O | 7.55% (inactive)
Cc1ccc(/C=C/C(=O)Nc2cc(S(=O)(=O)N3CCCCCC3)ccc2OCC(F)(F)F)o1 | -9.11% (inactive)
Cc1cc(C(=O)NNC(=S)NC(C)c2ccccc2)cs1 (stereo not drawn) | 5.7% (inactive)
Cc1ccc(NC(=O)C2CCCN(S(=O)(=O)c3c(C)noc3C)C2)c(C)c1 (stereo not drawn) | 72.5% (active)
